Data reported in PubChem BioAssay AID1159580 (chemical genetic matrix, 2015).
Screen size: about 5,500 compounds; about 2,000 (36%) were called active. Inconclusive results (about 18%) are left out. Rule as the data show it: active = normalized growth mostly below about 0.91 (no sharp cut-off); inconclusive = no clear call, values can overlap the other calls; inactive = mostly above about 0.92. The list shows a part of the results.

Assay: chemical genetic growth profiling, strain panel (AID 1159580);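 also: tested at 20 µM; growth read once vehicle control cultures reached saturation at 30 °C; 1 = growth at the plate median or of vehicle wells; lower values mean less growth of the strain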
Conditions: S. cerevisiae deletion strains, growth OD

Measured: normalized growth

COc1cc(OC)c(C(C)=O)c(O)c1C
inactive: locus YAL021C, strain ccr4, hits give low values 0.991 | locus YAL026C, strain drs2, hits give low values 0.908 | locus YAL030W, strain snc1, hits give low values 0.953 | locus YBL061C, strain skt5, hits give low values 0.923 | locus YBR171W, strain sec66, hits give low values 0.945 | locus YBR231C, strain swc5, hits give low values 0.934 | locus YBR279W, strain paf1, hits give low values 0.951 | locus YCL016C, strain dcc1, hits give low values 0.956 | locus YCL061C, strain MRC1, hits give low values 0.937 | locus YCL069W, strain vba3, hits give low values 0.942 | locus YCR088W, strain abp1, hits give low values 0.937 | locus YDL005C, strain med2, hits give low values 0.978 | locus YDL040C, strain nat1, hits give low values 0.949 | locus YDR001C, strain nth1, hits give low values 0.939 | locus YDR069C, strain doa4, hits give low values 0.948 | locus YDR137W, strain rgp1, hits give low values 0.859 | locus YDR195W, strain ref2 1.13 | locus YDR297W, strain sur2, hits give low values 0.941 | locus YDR334W, strain swr1, hits give low values 0.946 | locus YDR335W, strain msn5, hits give low values 0.95 | locus YDR392W, strain spt3, hits give low values 0.758 | locus YEL003W, strain gim4, hits give low values 0.923 | locus YEL037C, strain rad23, hits give low values 0.938 | locus YEL061C, strain CIN8 (second series), hits give low values 0.931 | locus YER015W, strain faa2, hits give low values 0.955 | locus YER016W, strain bim1, hits give low values 0.954 | locus YER111C, strain swi4, hits give low values 0.95 | locus YFR010W, strain ubp6, hits give low values 0.932 | locus YGL167C, strain pmr1, hits give low values 0.945 | locus YGL173C, strain kem1, hits give low values 0.921 | locus YGL253W, strain hxk2, hits give low values 0.935 | locus YHR013C, strain ard1, hits give low values 0.875 | locus YHR027C, strain rpn1, hits give low values 0.969 | locus YHR030C, strain SLT2, hits give low values 0.931 | locus YHR079C, strain IRE1, hits give low values 0.935 | locus YHR142W, strain chs7, hits give low values 0.877 | locus YJL092W, strain hpr5, hits give low values 0.946 | locus YJL095W, strain BCK1 (second series), hits give low values 0.944 | locus YJL095W, strain BCK1, hits give low values 0.927 | locus YJL115W, strain asf1, hits give low values 0.944 | locus YJL129C, strain trk1, hits give low values 0.903 | locus YJL154C, strain vps35, hits give low values 0.939 | locus YJL164C, strain tpk1, hits give low values 0.93 | locus YJL166W, strain qcr8, hits give low values 0.912 | locus YJL187C, strain SWE1, hits give low values 0.945 | locus YJR066W, strain TOR1, hits give low values 0.855 | locus YKL160W, strain elf1, hits give low values 0.956 | locus YKR026C, strain gcn3, hits give low values 0.93 | locus YKR091W, strain srl3, hits give low values 0.946 | locus YLL001W, strain dnm1, hits give low values 0.939 | locus YLL026W, hits give low values 0.953 | locus YLL041C, strain sdh2, hits give low values 0.961 | locus YLR027C, strain aat2, hits give low values 0.962 | locus YLR113W, strain HOG1, hits give low values 0.901 | locus YLR258W, strain gsy2, hits give low values 0.933 | locus YLR342W, strain FKS1, hits give low values 0.954 | locus YLR357W, strain rsc2, hits give low values 0.942 | locus YLR370C, strain arc18, hits give low values 0.938 | locus YLR384C, strain iki3, hits give low values 0.974 | locus YMR058W, strain fet3, hits give low values 0.908 | locus YMR125W, strain sto1, hits give low values 0.984 | locus YMR129W, hits give low values 0.944 | locus YMR205C, strain PFK2, hits give low values 0.903 | locus YMR231W, strain pep5, hits give low values 0.982 | locus YNL071W, strain lat1, hits give low values 0.919 | locus YNL183C, strain NPR1, hits give low values 0.887 | locus YNL209W, strain ssb2, hits give low values 0.96 | locus YNL248C, strain rpa49, hits give low values 0.917 | locus YNL322C, strain KRE1 (second series), hits give low values 0.927 | locus YNR049C, strain mso1, hits give low values 0.937 | locus YOR001W, strain rrp6, hits give low values 0.95 | locus YOR070C, strain gyp1, hits give low values 0.937 | locus YOR080W, strain dia2, hits give low values 0.943 | locus YOR083W, strain WHI5, hits give low values 0.942 | locus YOR106W, strain vam3, hits give low values 0.91 | locus YOR231W, strain MKK1, hits give low values 0.96 | locus YOR265W, strain rbl2, hits give low values 0.962 | locus YPL051W, strain arl3, hits give low values 0.972 | locus YPL078C, strain atp4, hits give low values 0.908 | locus YPL106C, strain sse1, hits give low values 0.9 | locus YPL240C, strain hsp82, hits give low values 0.94 | locus YPL256C, strain CLN2, hits give low values 0.91
active: locus YBR009C, strain hhf1, hits give low values 0.88 | locus YBR023C, strain chs3, hits give low values 0.905 | locus YCL011C, strain gbp2, hits give low values 0.905 | locus YDR159W, strain sac3, hits give low values 0.847 | locus YER155C, strain BEM2 (second series), hits give low values 0.735 | locus YGL227W, strain vid30, hits give low values 0.913 | locus YGL240W, strain doc1, hits give low values 0.812 | locus YLR221C, strain rsa3, hits give low values 0.884 | locus YLR262C, strain YPT6 (second series), hits give low values 0.856 | locus YLR320W, strain mms22, hits give low values 0.87 | locus YML120C, strain ndi1, hits give low values 0.889 | locus YOR270C, strain vph1, hits give low values 0.744 | locus YOR290C, strain snf2, hits give low values 0.83
